Reference: the supplement of paper PMC10127200
Structures can show the parent of a compound that is named as a salt.

How the values were obtained:
Experiment in all cases: Euclidean distance of Cell Painting phenotypic profile (signed KS, 77 features) to DMSO centroid (dimensionless distance); 5 or 10 uM (library dependent); higher = stronger phenotypic change vs DMSO (phenoactivity)
Settings in all cases: 48 h
786-O = system: 786-O
Outline: (§1)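 Phenoactivity is defined as the Euclidean distance from a compound profile to the median vehicle profile. Each profile comprised 77 Harmony features, scored as signed Kolmogorov-Smirnov statistics versus same-plate vehicle wells, then plate-position corrected, correlation-weighted and replicate-averaged at the top dose. Five cancer lines and one healthy fibroblast line were exposed to library compounds for 48 h at 10 or 5 uM (0.1% DMSO final).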

A549 = system: A549
Outline: as §1

DU145 = system: DU145
Outline: as §1

FB = system: FB
Outline: as §1

HEPG2 = system: HEPG2
Outline: as §1

OVCAR4 = system: OVCAR4
Outline: as §1

SMILES | Euclidean distance (786-O) | Euclidean distance (A549) | Euclidean distance (DU145) | Euclidean distance (FB) | Euclidean distance (HEPG2) | Euclidean distance (OVCAR4)
Cn1cc(/C=C/C(=O)c2cccc(F)c2)cc1/C=C/C(=O)NO | 1.27 | 1.61 | 0.756 | 1.27 | 0.359 | 0.539
O=C(Nc1c[nH]nc1-c1nc2ccc(CN3CCOCC3)cc2[nH]1)NC1CC1 | 3.05 | 3.01 | 3 | 2.87 | 2.74 | 2.7
O=C(COc1ccc(C(=O)c2ccccc2)cc1)NC1CCN(Cc2ccccc2)CC1 [AdipoRon] | 0.958 | 0.958 | 0.661 | 0.817 | 1.11 | 0.793
CC(C)(c1ccc(O)cc1)c1ccc(O)cc1 [Bisphenol A] | 0.955 | 1.21 | 0.773 | 0.78 | 0.694 | 0.934
O=C1C(CC[S+]([O-])c2ccccc2)C(=O)N(c2ccccc2)N1c1ccccc1 (racemic) [(+/-)-Sulfinpyrazone] | 1.01 | 1.79 | 1.38 | 1.22 | 0.755 | 0.993
O=C1Nc2ccccc2C1=O [Isatin] | 0.739 | 1.21 | 1.26 | 1.29 | 1.03 | 1.39
CCCCCCCCCC(=O)OC1(c2ccc(Cl)cc2)CCN(CCCC(=O)c2ccc(F)cc2)CC1 [Haloperidol Decanoate] | 0.828 | 1.13 | 1.01 | 0.816 | 0.961 | 1.26
CN1CCN(C2=Nc3cc(Cl)ccc3Nc3ccccc32)CC1 [Clozapine] | 1.75 | 1.56 | 1.21 | 0.901 | 1.03 | 1.34
CCc1cc2c(cc1N1CCC(N3CCOCC3)CC1)C(C)(C)c1[nH]c3cc(C#N)ccc3c1C2=O | 1.54 | 2.54 | 0.905 | 1.15 | 0.968 | 1.01
N#Cc1ccc([C@H]2CCc3cncn32)c(F)c1 [Osilodrostat (LCI699)] | 1.39 | 1.28 | 1.56 | 1.68 | 0.588 | 1.57
CN(C(=O)c1c(O)c2ccccc2n(C)c1=O)c1ccccc1 [Roquinimex] | 0.929 | 0.796 | 1.13 | 1.32 | 0.76 | 0.974
CC(C)C[C@H](NC(=O)[C@@H](NC(=O)c1cccc(-c2ccccc2)n1)[C@@H](C)O)B(O)O | 4.27 | 4.06 | 4.4 | 3.55 | 4.77 | 5.53
CC(C)[C@H](NC(=O)[C@H](CC(=O)O)NC(=O)[C@H](CCCCN)NC(=O)[C@@H](N)CCCN=C(N)N)C(=O)N[C@@H](Cc1ccc(O)cc1)C(=O)O [Thymopentin] | 1.56 | 1.19 | 0.821 | 0.825 | 0.557 | 1.06
CC/C=C(\C(=O)N[C@@H]1C(=O)N2C(C(=O)OCOC(=O)C(C)(C)C)=C(COC(N)=O)CS[C@H]12)c1csc(N)n1 [Cefcapene Pivoxil Hydrochloride] | 1.24 | 0.833 | 2.69 | 0.746 | 0.54 | 0.898
COc1cnc(-n2cnc(C)n2)c2[nH]cc(C(=O)C(=O)N3CCN(C(=O)c4ccccc4)CC3)c12 | 1.35 | 0.841 | 0.792 | 0.569 | 1.32 | 0.969
Cc1onc(-c2ccccc2)c1C(=O)N[C@@H]1C(=O)N2[C@@H]1SC(C)(C)[C@@H]2C(=O)O [Oxacillin sodium monohydrate] | 1.39 | 1.09 | 1.47 | 1.11 | 0.665 | 1.37
Nc1cccc2c1CN(C1CCC(=O)NC1=O)C2=O (stereo not given) [Lenalidomide (CC-5013)] | 1.74 | 1.2 | 0.79 | 1.03 | 0.639 | 1.15
CC1CC(OC(=O)C(O)c2ccccc2)CC(C)(C)C1 (stereo not given) [Cyclandelate] | 1.19 | 1.12 | 1.02 | 0.843 | 0.782 | 1.02
CC(C)(C)c1nc(-c2cccc(NS(=O)(=O)c3c(F)cccc3F)c2F)c(-c2ccnc(N)n2)s1 | 1.53 | 1.16 | 1.31 | 3.02 | 1.45 | 1.03
CC[C@@H](Nc1c(Nc2cccc(C(=O)N(C)C)c2O)c(=O)c1=O)c1ccc(C)o1 | 1.24 | 0.692 | 0.995 | 0.605 | 0.633 | 0.96
CC(=O)N[C@H]1[C@H]([C@H](O)[C@H](O)CO)OC(C(=O)O)=C[C@@H]1NC(=N)N [Zanamivir] | 1.74 | 1 | 0.755 | 0.983 | 0.8 | 1.21
COCCCC/C(=N\OCCN)c1ccc(C(F)(F)F)cc1 [Fluvoxamine maleate] | 1.27 | 0.895 | 0.762 | 1.25 | 1.1 | 1.58
COc1ccc(C(=O)c2ccccc2)c(O)c1 [Oxybenzone] | 1.07 | 0.943 | 0.824 | 1.34 | 0.753 | 1.32

SMILES | Euclidean distance (786-O) | Euclidean distance (A549) | Euclidean distance (DU145) | Euclidean distance (FB) | Euclidean distance (HEPG2) | Euclidean distance (OVCAR4)
CNC[C@H](O)[C@@H](O)[C@H](O)[C@H](O)CO [Meglumine] | 1.78 | 1.75 | 2.13 | 1.59 | 0.652 | 1.67
CC/C(=C(\c1ccc(O)cc1)c1ccc(OCCN(C)C)cc1)c1ccccc1 [4-Hydroxytamoxifen] | 3.21 | 2.74 | 2.16 | 2.61 | 4.31 | 2.89
CC[C@@]1(O)C(=O)OCc2c1cc1n(c2=O)Cc2cc3c(CN(C)C)c(O)ccc3nc2-1 [Topotecan] | 3.37 | 4.25 | 3.94 | 3.77 | 3.31 | 2.85
O=c1[nH]cnc2nc[nH]c12 [Hypoxanthine] | 1.19 | 1.2 | 1.16 | 1.66 | 0.856 | 2.43
COC(=O)N/N=C/c1c[n+]([O-])c2ccccc2[n+]1[O-] [Carbadox] | 0.912 | 0.99 | 0.837 | 1.23 | 1.04 | 1.46
CCC[C@@H]1C[C@@H](C(=O)N[C@@H]([C@H]2O[C@H](SC)[C@H](O)[C@@H](O)[C@H]2O)[C@@H](C)O)N(C)C1 [Lincomycin Hydrochloride Monohydrate] | 0.425 | 0.311 | 0.923 | 0.981 | 0.275 | 1.41
COc1cc(C(=O)OCCCCNC(=N)N)cc(OC)c1O [Leonurine] | 1.19 | 0.869 | 0.698 | 1.29 | 0.641 | 0.953
COc1ccc2cc(C(=O)O)ccc2c1 [6-Methoxy-2-naphthoic acid] | 0.861 | 0.63 | 0.683 | 1.15 | 0.634 | 1.19
Cn1nnc2c(C(N)=O)ncn2c1=O [Temozolomide] | 1.44 | 0.97 | 2.71 | 0.972 | 1.44 | 0.619
CC(=O)OCC1=C(C(=O)O)N2C(=O)[C@@H](NC(=O)CSC(=NC(C)C)NC(C)C)[C@H]2SC1 [Cefathiamidine] | 1.48 | 0.7 | 1.41 | 0.888 | 0.62 | 1.82
Oc1cc(O)c(Cl)cn1 [Gimeracil] | 0.868 | 1.07 | 1.6 | 1.25 | 2.06 | 1.53
O=c1cc(N2CCOCC2)oc2c(-c3ccccc3)cccc12 | 1.73 | 1.09 | 1.16 | 1.79 | 1.66 | 2.16
CC(C(=O)O)c1cccc(C(=O)c2ccccc2)c1 (stereo not given) [Ketoprofen] | 1.28 | 0.765 | 2.29 | 0.989 | 0.77 | 1.42
O=C1c2c(O)ccc(O)c2C(=O)c2c(NCCNCCO)ccc(NCCNCCO)c21 [Mitoxantrone 2HCl] | 5.6 | 5.26 | 4.77 | 7.28 | 5.09 | 5.15
CCNC(=O)[C@@H]1CCCN1C(=O)[C@H](CCCN=C(N)N)NC(=O)[C@H](CC(C)C)NC(=O)[C@@H](C)NC(=O)[C@H](Cc1ccc(O)cc1)NC(=O)[C@H](CO)NC(=O)[C@H](Cc1c[nH]c2ccccc12)NC(=O)[C@H](Cc1cnc[nH]1)NC(=O)[C@@H]1CCC(=O)N1 [Alarelin Acetate] | 0.728 | 1.38 | 0.974 | 2.05 | 1.87 | 1.24
CC(C)n1nc(-c2cc3cc(O)ccc3[nH]2)c2c(N)ncnc21 | 4.59 | 3.23 | 2.64 | 4.3 | 3.12 | 4.61
CC(C)C[C@H](NC(=O)[C@@H](COC(C)(C)C)NC(=O)[C@H](Cc1ccc(O)cc1)NC(=O)[C@H](CO)NC(=O)[C@H](Cc1c[nH]c2ccccc12)NC(=O)[C@H](Cc1cnc[nH]1)NC(=O)[C@@H]1CCC(=O)N1)C(=O)N[C@@H](CCCNC(=N)N)C(=O)N1CCC[C@H]1C(=O)NNC(N)=O [Goserelin Acetate] | 1.49 | 0.535 | 2.39 | 0.568 | 0.784 | 1.07
COc1ccccc1OCC(O)COC(N)=O (stereo not given) [Methocarbamol] | 1.4 | 0.507 | 1.06 | 0.751 | 1.83 | 0.907
COc1ccc(Cl)cc1NC(=O)Nc1cc(C)nc2ccccc12 | 1.14 | 1.85 | 1.06 | 1.02 | 0.631 | 1.47
CC(C)NC(=O)COc1cccc(-c2nc(Nc3ccc4[nH]ncc4c3)c3ccccc3n2)c1 | 2.53 | 3.23 | 3.11 | 2.67 | 1.76 | 2.43
FC(F)(F)c1ccc(/C=C/c2nc(COc3ccc(CCCCn4ccnn4)cc3)co2)cc1 [Mubritinib (TAK 165)] | 0.614 | 1.76 | 1.4 | 1.61 | 1.89 | 1.42
CC(C)NCC(O)COc1ccc(COCCOC(C)C)cc1 (stereo not given) [Bisoprolol fumarate] | 0.611 | 0.836 | 0.523 | 0.91 | 0.467 | 1.36
